The source of these data is PubChem BioAssay AID588453 (National Center for Advancing Translational Sciences (NCATS), 2011).

Several values for one entry are separate records, joined by “and”; a condition that tells them apart may be missing. Identical values can stand only once. The whole screen tested about 390,000 compounds, of which about 4,000 (1%) were called active. Another 4% or so got no clear call; they are omitted. Calls follow the shape of the dose curve; as a rule, active = well fitted inhibition curve with a large enough effect; inconclusive = small, poorly fitted or top-dose-only effect; inactive = no such curve, though single readings can be large or run the other way. What follows is part of a selection rich in actives, with near analogues and random picks from the rest. The source holds several records for some structures; these can differ, active in one and inactive in another.
% is scaled to controls: 0 for no effect and ±100 for the full control effect; potency is read from the fitted curve at half-maximal effect.

In the experiment the target is Thioredoxin reductase 1, cytoplasmic (Rattus norvegicus) (UniProt O89049). In words: qHTS Assay for Inhibitors of Mammalian Selenoprotein Thioredoxin Reductase 1 (TrxR1): qHTS. Also: nearly all actives have a fitted effect of over 65% in size. Conditions: recombinant rTrxR1, NADPH fluorescence consumption, selenite substrate; series mostly up to 114 µM; activity change, negative = inhibition: at the top concentration. The gist of the method: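 Rat TrxR1 (90 nM in the dispensed reagent) was pre-reduced with 400 uM NADPH for 5 min at room temperature, then incubated with compound for 15 min. After 400 uM selenite was added, NADPH fluorescence (Ex 340/Em 450 nm) was followed for 8 min.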
Chain of Thioredoxin reductase 1, cytoplasmic (Rattus norvegicus) (O89049 whole entry, looked up): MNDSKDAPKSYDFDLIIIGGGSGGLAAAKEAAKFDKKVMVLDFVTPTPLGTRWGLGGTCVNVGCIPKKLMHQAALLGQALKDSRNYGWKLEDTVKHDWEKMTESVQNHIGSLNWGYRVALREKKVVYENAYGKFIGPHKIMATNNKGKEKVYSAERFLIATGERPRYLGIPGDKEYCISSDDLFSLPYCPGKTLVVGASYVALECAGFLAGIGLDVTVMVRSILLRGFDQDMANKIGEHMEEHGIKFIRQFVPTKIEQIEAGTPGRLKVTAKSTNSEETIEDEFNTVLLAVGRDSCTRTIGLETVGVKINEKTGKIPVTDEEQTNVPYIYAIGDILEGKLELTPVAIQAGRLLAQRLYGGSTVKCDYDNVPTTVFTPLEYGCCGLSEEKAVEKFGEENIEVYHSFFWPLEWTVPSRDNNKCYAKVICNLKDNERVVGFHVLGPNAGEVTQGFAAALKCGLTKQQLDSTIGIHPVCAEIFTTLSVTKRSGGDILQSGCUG
Background: qHTS replaces the single test concentration by a dilution series.
Turning to `COc1ccc(S(=O)(=O)Nc2cccc3cccnc23)c(N)c1`, the “activity change, negative = inhibition” value is 10.7% (inactive).

Turning to `COc1ccc(S(=O)(=O)NCC(c2ccc(N(C)C)cc2)N2CCCC2)cc1` (centres undefined), the “activity change, negative = inhibition” value was 11.6% [at 57.1 µM] (inactive).

`C=C1C=C(C)n2ncc(C(=O)Nc3ccccc3O)c2N1`: the “activity change, negative = inhibition” value is 8.78% (inactive).

For `Cc1cccc(NC(=O)COC(=O)c2ccccc2OCc2cccc(Br)c2)c1`, the “activity change, negative = inhibition” value was 11.2% (inactive).

For the compound `O=C(Cn1ncc2c3ccccc3n(Cc3ccccc3)c2c1=O)NC1CCCCCC1`, the “activity change, negative = inhibition” value is 4.59% (inactive).

As for `O=C(Nc1cccc(-c2nc3ccccc3o2)c1)c1cccc(Br)c1`, the “activity change, negative = inhibition” value was 18.4% [at 57.1 µM] (inactive).

As to `Cc1ccc(CCNC(=O)c2ccc(CS(=O)(=O)Cc3cccc(C)c3)o2)cc1`, the “activity change, negative = inhibition” value is 4% [at 57.1 µM] (inactive).

For `CCOc1ccccc1NC(=O)C1CCCN(S(=O)(=O)c2cn(C)cn2)C1` (centres undefined), the “activity change, negative = inhibition” value is 13.5% [at 57.1 µM] (inactive).

In the case of `CCOC(=O)c1scc(-c2ccccc2)c1S(=O)(=O)Nc1ccccc1F`, the “activity change, negative = inhibition” value was 8.78% [at 57.1 µM] (inactive).

Regarding `COc1ccc(-c2ccc(OC)c(C3C4C=CCC(C)C4C(=O)N3Cc3ccccc3)c2)cc1C` (centres undefined), the “activity change, negative = inhibition” value is -6.11% (inactive).

Consider `CCOC(=O)C1CCN(c2csc3ccc(C)cc3c2=O)CC1`, for which the “activity change, negative = inhibition” value is -0.301% [at 57.1 µM] (inactive).

In the case of `CCOc1n[nH]c(-c2ccccc2)n1`, the “activity change, negative = inhibition” value was -18.3% (inactive).

In the case of `COc1cc2nc(Cl)nc(NC3CC3)c2cc1OC`, the “activity change, negative = inhibition” value was -0.97% (inactive).

In the case of `CCOc1ccccc1CNC(=O)c1ccc(-n2c(C)cc3c2CCC(C)C3)cc1` (centres undefined), the “activity change, negative = inhibition” value was -7.5% (inactive).

Turning to `Cc1ccc(NC(=O)c2nc(S(=O)(=O)Cc3cccc(C)c3)ncc2Cl)cc1`, the Potency is 1.78 µM (active).

Consider `O=S(=O)(Nc1ccc2nc(-c3cccc(Cl)c3)oc2c1)c1ccccc1`, for which the “activity change, negative = inhibition” value was 26.9% (inactive).

For the compound `Cc1ccc(C2=C/C(=C\c3cccnc3)C(=O)O2)cc1`, the “activity change, negative = inhibition” value is 31.3% (inactive).

For `CN(Cc1ccccc1)c1ccc(/C=C/c2ccnc3ccccc23)cc1`, the “activity change, negative = inhibition” value is 0.744% (inactive).

For `CCOC(=O)Nc1ccc(S(=O)(=O)N(C)C(C)C)cc1`, the “activity change, negative = inhibition” value was 23% (inactive).

In the case of `Fc1cccc(-n2ncc3c2ncn2nc(-c4ccccc4Cl)nc32)c1`, the “activity change, negative = inhibition” value was 34.7% (inactive).

For `Cc1cc(C)nc(S/C=C/C(=O)c2ccccc2)n1`, the Potency is 1 µM (active).

As for `COc1ccc(Cn2cc(C(=O)c3ccc(C)cc3)c(=O)c3cc(OC)c(OC)cc32)cc1`, the “activity change, negative = inhibition” value is 21.9% (inactive).

For `COC(=O)C1=C(C)N(c2ccc(Br)cc2)C(=O)/C1=C\c1ccco1`, the Potency was 50.1 µM (active).

As for `O=C(C1COc2ccccc2O1)N(Cc1cccnc1)c1nc2c(F)cc(F)cc2s1` (centres undefined), the “activity change, negative = inhibition” value was 23.2% [at 57.1 µM] (inactive).

On to `OC(Cc1ccc2ccccc2n1)c1ccc(Cl)c(Cl)c1` (centres undefined), for which the “activity change, negative = inhibition” value is 24.6% [at 0.0914 µM] (inactive).

Consider `COc1cccc(C(=O)NC2=NC(c3ccc(N(C)C)cc3)CC(=O)N2)c1` (centres undefined), for which the “activity change, negative = inhibition” value was 15% (inactive).

Take `Cc1ccc(OCC(=O)c2cc(C)n(Cc3ccco3)c2C)c([N+](=O)[O-])n1`: the “activity change, negative = inhibition” value is -0.57% (inactive).

`O=C1c2ccccc2C(=O)N1c1ccc(S(=O)(=O)N2CCOCC2)c2ccccc12`: the “activity change, negative = inhibition” value was 5.9% (inactive).

As for `CCN1CCC(N(Cc2ccc(F)cc2)C(=O)Nc2cc(C)ccc2C)CC1`, the “activity change, negative = inhibition” value is -0.49% (inactive).

`O=C1CCC[C@@H]2C[C@@]3(C[C@@H]4CCN1[C@H]24)Nc1ccccc1NC3=NCc1ccccc1`: the “activity change, negative = inhibition” value is 11.3% (inactive).

As to `Cc1ccc(-c2nc(Cn3c(=O)cc(-c4ccccc4)c4c(C)nn(C)c43)c(C)o2)cc1`, the “activity change, negative = inhibition” value was 16.5% [at 57.1 µM] (inactive).

As to `CCn1c(C)c(C)c2cc(C(=O)NCCc3cc(OC)ccc3OC)ccc21`, the “activity change, negative = inhibition” value is 18.4% [at 57.1 µM] (inactive).

On to `O=C(CCl)N(Cc1cccc([N+](=O)[O-])c1)c1cccc(Cl)c1`, for which the Potency is 7.94 µM (active).

Take `CCOc1ccc(NCCC(=O)c2ccc3c(c2)OCO3)cc1`: the Potency was 2.24 µM (active).

For `COc1cccc(NCCC(=O)c2cccc([N+](=O)[O-])c2)c1`, the Potency is 20 µM (active).

For the compound `COc1ccc(/C=C/c2ccnc3ccccc23)cc1OC`, the “activity change, negative = inhibition” value was 14.7% (inactive).

In the case of `Cc1ccc(CNS(=O)(=O)c2ccc(-c3cc(C(F)(F)F)on3)s2)cc1`, the “activity change, negative = inhibition” value was 14.4% [at 57.1 µM] (inactive).

As for `COc1ccccc1NC(=O)/C=C/C(N)=O`, the Potency was 12.6 µM (active).

Regarding `O=C(Nc1ccccc1Cl)N1CCC(CN2CCCCC2)CC1`, the “activity change, negative = inhibition” value is 24.2% [at 57.1 µM] (inactive).

As for `COc1cc(C(=S)N2CCOCC2)cc(OC)c1OC(=O)c1ccc([N+](=O)[O-])cc1[N+](=O)[O-]`, the “activity change, negative = inhibition” value is 7.04% [at 57.1 µM] (inactive).

For the compound `CCN1CCC(O)(/C=C/c2ccc(C)cc2)C(C(=O)/C=C/c2ccc(C)cc2)C1` (centres undefined), the Potency is 1.26 µM (active).

As to `CN(Cc1ccco1)S(=O)(=O)c1nnc(NC(=O)c2ccccc2)s1`, the Potency entry was “inactive and 17.8 µM (active)”.

For `CN1C(=O)c2ccccc2Sc2ccc(NC(=O)Cc3ccc(Cl)cc3)cc21`, the “activity change, negative = inhibition” value is -21.1% [at 57.1 µM] (inactive).

With `CC(=O)Nc1ccc(NC(=O)CSc2nnc3c4cc(Br)ccc4n(C)c3n2)cc1`, the “activity change, negative = inhibition” value was 23.3% (inactive).

Regarding `O=C(CCn1nnc2ccccc21)OCC(=O)c1ccc([N+](=O)[O-])cc1`, the “activity change, negative = inhibition” value is 25.8% (inactive).

For `COc1ccccc1-n1c(-c2cc(-c3ccco3)[nH]n2)n[nH]c1=S`, the Potency was 44.7 µM (active).

Take `Cc1ccccc1OCCC(=O)OCC(=O)NC(C)c1ccccc1` (centres undefined): the “activity change, negative = inhibition” value is -7.06% (inactive).

Take `CC(/C=C/c1ccco1)=N/NC(=O)C1COc2ccccc2O1` (centres undefined): the Potency is 56.2 µM (active).

As for `CC1=Nc2cc(C(=O)NCc3ccc(C)cc3)ccc2Sc2ccc(Cl)cc21`, the “activity change, negative = inhibition” value was 24.3% [at 57.1 µM] (inactive).
